Shown is part of a subset that was picked to be rich in hits.
Tg IFNy HTS: T. gondii growth inhibition under IFN-gamma; Toxoplasma gondii growth in IFN-gamma-treated host cells; hits give low values; activity change, negative = inhibition, % (test concentration not listed); hit rate 3.8% among 69,000; AID 1259416; in the data active means activity change below about -70%, passing the limit was not always enough;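 further: host cells are HeLa cells infected with Toxoplasma gondii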
Hits are given with their value.

What do the screens show for `Cc1cc(C)cc(NC(=O)c2c(O)c3ccccc3n(-c3ccccc3)c2=O)c1`?
Tg IFNy HTS: inactive

Results for O=C(Nc1ccccc1)C1Cn2ccnc2C2(CCN(C(=O)c3ccno3)CC2)O1 (centres undefined) ?
Tg IFNy HTS: inactive

How did CCOCC12CCCOC1CCN(C(=O)c1cccn1C)C2 (centres undefined) do in these assays?
Tg IFNy HTS: inactive

What do the screens show for `Cc1cnc(Cn2cnc(-c3ccccc3)c2CCn2nc(C)cc2C)cn1`?
Tg IFNy HTS: inactive

Results for Cc1ccc(S(=O)(=O)NCc2nc(-c3ccccc3)oc2C)cc1C ?
Tg IFNy HTS: -106

What do the screens show for `NC(=O)C1(N2CCCCC2)CCN(c2ncc(S(=O)(=O)c3ccccc3)c(N)n2)CC1`?
Tg IFNy HTS: inactive

What do the screens show for `COCCN(Cc1ccc(C)cc1)C(=O)c1ccc(N(C)S(C)(=O)=O)cc1`?
Tg IFNy HTS: inactive

What do the screens show for `CCc1ocnc1C(=O)N1C[C@H]2CC=CC[C@H]2C1`?
Tg IFNy HTS: inactive

What do the screens show for `CCc1ccc(NC(=O)C(=O)NCCc2sc(-c3ccc(OC)cc3)nc2C)cc1`?
Tg IFNy HTS: inactive

What do the screens show for `OCCN1CCC2(CC1)CC(NC1CCOCC1)c1ccccc12` (centres undefined)?
Tg IFNy HTS: inactive

How did Cc1cccc(C2c3[nH]c4ccccc4c3CCN2C(=O)c2ccccc2Cl)c1 (centres undefined) do in these assays?
Tg IFNy HTS: -110

How did O=C(NCCC1=CCCCC1)c1nc(Nc2ccccc2)c2ccccc2n1 do in these assays?
Tg IFNy HTS: -76.4

Results for O=C(NCCc1csc(-c2cccc(F)c2)n1)c1ccc2c(c1)OCO2 ?
Tg IFNy HTS: inactive

How did COc1ccc(C(=O)NCCc2sc(-c3cccc(F)c3)nc2C)c(OC)c1 do in these assays?
Tg IFNy HTS: inactive

What do the screens show for `O=C(Cn1ncc2c(N3CCN(c4ccccn4)CC3)ncnc21)NCc1ccccc1Cl`?
Tg IFNy HTS: -92

How did CC(C)(C)C(=O)OCOP(=O)(COCCn1cnc2c(N)ncnc21)OCOC(=O)C(C)(C)C do in these assays?
Tg IFNy HTS: -80

How did CCn1nccc1C(=O)N1CCOC(C(=O)N2CCCCCC2)C1 (centres undefined) do in these assays?
Tg IFNy HTS: inactive

Results for Cc1ccc(NC(=O)CN2C(=O)CCc3cc(S(=O)(=O)N4CCCC4)ccc32)cc1 ?
Tg IFNy HTS: inactive

What do the screens show for `O=C(Nc1cccc(C(=O)N2CCOCC2)c1)c1cnn2cccnc12`?
Tg IFNy HTS: inactive

What do the screens show for `Cc1cc(-c2csc(NC(=O)CCN3C(=O)NC4(CCCC4)C3=O)n2)ccc1F`?
Tg IFNy HTS: inactive

How did CCS(=O)(=O)N1CCC2(CC1)CC(OCC1CCOCC1)CO2 (centres undefined) do in these assays?
Tg IFNy HTS: inactive

Results for O=C(CCN1CCN2CCCCC2C1)N1c2ccccc2Sc2ccc(Cl)cc21 (centres undefined) ?
Tg IFNy HTS: inactive

How did Cc1oc(-c2ccc(NC(=O)CC3CCCCC3)cc2)nc1Cn1cccn1 do in these assays?
Tg IFNy HTS: inactive

What do the screens show for `COc1ccc(C2(C(=O)N3CCC(n4nc(-c5ccsc5)ccc4=O)CC3)CC2)cc1`?
Tg IFNy HTS: -95

What do the screens show for `O=C(NC1CC2(CCN(Cc3ccccc3Cl)CC2)C1)C1CC1`?
Tg IFNy HTS: inactive

What do the screens show for `O=C(NCCc1c[nH]c2ccccc12)c1cccnc1`?
Tg IFNy HTS: inactive

Results for CCOc1ccccc1-c1noc(-c2c(O)c3cccc(Cl)c3[nH]c2=O)n1 ?
Tg IFNy HTS: inactive

How did CCCC(C)c1nnc(NC(=O)c2ccccc2-n2cncn2)s1 (centres undefined) do in these assays?
Tg IFNy HTS: inactive

Results for COc1cc(C(F)(F)F)cc(C(F)(F)F)c1C(=O)Oc1ccc(Cl)cc1 ?
Tg IFNy HTS: -96

How did COc1cc(NC(=O)NC2Cc3ccccc3C2)cc(OC)c1 do in these assays?
Tg IFNy HTS: inactive

How did COc1ccc(OC)c(-c2cc(C(=O)NC(C)c3ccc4c(c3)CCC4)[nH]n2)c1 (centres undefined) do in these assays?
Tg IFNy HTS: inactive

Results for CCOCC12CCCOC1CCN(C(=O)c1ccncc1)C2 (centres undefined) ?
Tg IFNy HTS: inactive

Results for Cc1nc(-c2cccc(F)c2)sc1CCNC(=O)c1ccc(C(F)(F)F)cc1 ?
Tg IFNy HTS: -90

Results for Cc1ccc(C)c(-c2nc(Cn3c(=O)c4c(C)cc(C)nc4n(C)c3=O)c(C)o2)c1 ?
Tg IFNy HTS: inactive

What do the screens show for `COc1ccc(-c2[nH]ncc2CN2CCN(C)CC2)cc1`?
Tg IFNy HTS: inactive

Results for CCn1ncc(C(=O)NC2CC(C)(C)Oc3cc(OC)ccc32)c1C (centres undefined) ?
Tg IFNy HTS: inactive

Results for Cc1ccc(S(=O)(=O)c2cnc(N3CCC(C(N)=O)(N4CCCCC4)CC3)nc2N)cc1C ?
Tg IFNy HTS: inactive

Results for Cc1ccc2nc3nc(NCC4CCCO4)c(C(=O)NCc4ccccc4)cc3c(=O)n2c1 (centres undefined) ?
Tg IFNy HTS: inactive

How did COc1ccc(-c2nc(Nc3ccc(Cl)cc3)c3ccccc3n2)cc1 do in these assays?
Tg IFNy HTS: inactive

What do the screens show for `CCOc1ccc(-c2nccn2C2CCCC2)cc1CO`?
Tg IFNy HTS: inactive

How did COC(=O)c1c(NCCN2CCC(C)CC2)c2cccc(Cl)c2[nH]c1=O do in these assays?
Tg IFNy HTS: inactive

How did Cc1nc(-c2ccc(F)cc2)sc1CCNC(=O)C(=O)Nc1ccc2c(c1)OCCO2 do in these assays?
Tg IFNy HTS: inactive

Results for Cc1nc(-c2ccc(Cl)cc2)cs1 ?
Tg IFNy HTS: inactive

Results for O=C(NC1CCN(CCCCC2(C(=O)NCC(F)(F)F)c3ccccc3-c3ccccc32)CC1)c1ccccc1-c1ccc(C(F)(F)F)cc1 ?
Tg IFNy HTS: -74

What do the screens show for `CC1(C)NC(=O)N(Cc2ccc(NC(=O)c3cc(-c4ccccc4F)no3)cc2)C1=O`?
Tg IFNy HTS: inactive

How did COc1ccc(-c2nc(Cc3noc(-c4ccc(C#N)cc4)n3)c(C)o2)cc1 do in these assays?
Tg IFNy HTS: inactive

How did CC[C@H](CC#N)OC(=O)N[C@@H](C)c1cccc(NC(=O)Nc2ccc(-c3cnco3)c(OC)c2)c1 do in these assays?
Tg IFNy HTS: -82

What do the screens show for `CCOC(=O)c1cc(-c2nc(-c3ccccc3)cs2)c(C)nc1C(F)(F)F`?
Tg IFNy HTS: inactive

What do the screens show for `Cc1cc(C(=O)Nc2ccc3c(c2)C(=O)N(C)[C@H]2CC[C@@H](CC(=O)NCc4ccc(-c5ccccc5)cc4)O[C@H]2CO3)no1`?
Tg IFNy HTS: -79

What do the screens show for `CC(=O)N1CCNCC(C(=O)N(C)C)C1` (centres undefined)?
Tg IFNy HTS: inactive

Results for Nc1nc2ccc(-c3nc4ccccc4[nH]3)cc2s1 ?
Tg IFNy HTS: inactive

How did Nc1nnc(SCc2c(Cl)cccc2Cl)s1 do in these assays?
Tg IFNy HTS: inactive

How did CCC(c1ccc(F)cc1)n1cc(C(=O)Nc2nc(-c3ccccn3)cs2)nn1 (centres undefined) do in these assays?
Tg IFNy HTS: -97

What do the screens show for `Cc1oc(-c2ccc(C(=O)N(C)Cc3ccco3)cc2)nc1CN1CCc2ccccc21`?
Tg IFNy HTS: inactive

Results for COc1ccc(NC(=O)C(=O)NCCc2sc(-c3cccc(F)c3)nc2C)cc1OC ?
Tg IFNy HTS: inactive

How did CCCC(=O)N1CCc2c([nH]c3ccccc23)C1c1ccccc1 (centres undefined) do in these assays?
Tg IFNy HTS: inactive

What do the screens show for `COc1ccc(-n2c(=O)c(C(=O)NCC(C)C)c(O)c3cccnc32)cc1`?
Tg IFNy HTS: inactive

Screens deposited in PubChem BioAssay by Broad Institute.
